MEKK2 WT-MEK5 – raises or lowers MEK5 binding to wildtype human MEKK2 PB1 domain | Q9Y2U5 | bead flow cytometry, Alexa488-MEK5 binding to MEKK2 WT; actives lie on both sides | binding response (% of control), % at 10 µM | 290,000 tested, 1.1% active; in the data active = binding response below about 67% or above about 130%
MEKK2 mut-MEK5 – signal of MEK5 binding to mutant human MEKK2 PB1 domain; bead flow cytometry, Alexa488-MEK5 binding to MEKK2 mutant; percent response, % at 10 µM; 290,000 tested, 0.35% active; AID 1530; in the data active = percent response above about 24%, passing the limit was not always enough
MEKK3 PB1 HTS – MEKK3-MEK5 PB1 interaction, increase or decrease; Q99759; bead-based flow cytometry, Alexa488-MEK5 binding to MEKK3; actives lie on both sides; 0 = blocked by unlabeled MEK5, 100 = vehicle; binding response (% of control), % at 10 µM; 290,000 tested, 1.4% active; AID 1529;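 active = binding response more than 3 SD above or below the average of its plate-row segment, actives on both sides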;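 also: Alexa488 bead fluorescence after subtracting the streptavidin-only scavenger bead signal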
Target sequence (Q99759 whole entry, looked up): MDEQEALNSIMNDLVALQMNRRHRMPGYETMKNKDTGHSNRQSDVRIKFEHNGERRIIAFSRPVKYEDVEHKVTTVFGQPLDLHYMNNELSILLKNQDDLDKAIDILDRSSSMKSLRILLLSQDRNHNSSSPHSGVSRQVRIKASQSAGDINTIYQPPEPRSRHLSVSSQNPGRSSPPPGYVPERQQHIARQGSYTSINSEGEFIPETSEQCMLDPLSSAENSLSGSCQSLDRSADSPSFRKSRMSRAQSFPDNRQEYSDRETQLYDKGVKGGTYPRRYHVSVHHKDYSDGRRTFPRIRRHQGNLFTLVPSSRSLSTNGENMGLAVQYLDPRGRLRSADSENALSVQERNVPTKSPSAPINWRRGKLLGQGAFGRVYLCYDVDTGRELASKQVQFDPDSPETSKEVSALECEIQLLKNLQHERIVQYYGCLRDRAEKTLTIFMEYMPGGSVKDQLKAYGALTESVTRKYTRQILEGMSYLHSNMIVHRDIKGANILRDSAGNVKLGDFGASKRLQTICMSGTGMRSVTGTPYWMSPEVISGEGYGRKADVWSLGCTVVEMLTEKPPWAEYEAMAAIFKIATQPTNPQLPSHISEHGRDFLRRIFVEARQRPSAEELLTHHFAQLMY
GRK2 inh – inhibitors of human GRK2 displacing RNA aptamer | P25098 | bead flow cytometry, FAM-aptamer displacement from GRK2 | inhibition of aptamer binding, % at 10 µM | 330,000 tested, 0.59% active | AID 488847;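 active = inhibition of aptamer binding above 40%, roughly 3 SD of noise, on plates passing a quality check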;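 also: median bead fluorescence of bound FAM aptamer so fluorescent compounds give negative values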
MEKK2wt confirm – raises or lowers MEK5 binding to wildtype human MEKK2, retest | binding response (% of control), % at 10 µM | bead flow cytometry, Alexa488-MEK5 binding to MEKK2 WT; actives lie on both sides | shares compounds with MEKK3 PB1 HTS | AID 1892 | 5,900 tested, 2.4% active; in the data active = binding response below about 16% or above about 210%; inactive = in between
MEKK2mut-MEK5 – signal of MEK5 binding to mutant human MEKK2, retest; shares compounds with MEKK3 PB1 HTS; bead flow cytometry, Alexa488-MEK5 binding to MEKK2 mutant; percent response, % at 10 µM; 5,900 tested, 2% active; AID 1893; in the data active = percent response mostly above about 71%, no sharp cut-off; inactive = mostly below about 38%;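 also: higher means compound restores mutant binding toward wildtype level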
MEKK3 confirm – confirmation of inhibitors of MEK5 binding to human MEKK3. 5,900 tested, 1.8% active. shares compounds with MEKK3 PB1 HTS. binding response (% of control), % at 10 µM. bead flow cytometry, Alexa488-MEK5 binding to MEKK3; hits give low values;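 active = binding response below 72% of control, or above a set upper limit, though filed actives all read lower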;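 also: 100% = DMSO only wells and 0% = binding blocked by excess unlabeled MEK5; lower values mean stronger disruption of MEK5 binding to MEKK3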
Starred values were filed as active, the others as inactive; nt = no result given; ! = a repeat was not active; [ ] = another dose, or the depositor's remark. Compounds with a hit are over-represented: about 2.5% of the library has one in this group of screens.

SMILES | MEKK2 WT-MEK5 | MEKK2 mut-MEK5 | MEKK3 PB1 HTS | GRK2 inh | MEKK2wt confirm | MEKK2mut-MEK5 | MEKK3 confirm
CCOC(=O)CN1C(=O)C(C)(C)Oc2ccc(C(=O)Nc3ccccc3)cc21 | 75.0 | -11.0 | 72.0*[inhibitor] | 26.0 | 101.0 | 5.0 | 100.0
CSc1ccc(-c2sc(Nc3ccccc3)n[n+]2-c2ccc(F)cc2)cc1 | 139.0* | 28.0* | 109.0 | 4.0 | 128.0 | 12.0 | 111.0
CCOc1ccc(NC(=O)CSc2ccc(-c3ccco3)nn2)cc1 | 106.0 | 7.0 | 104.0 | 0.0 | nt | nt | nt
c1ccc2c(c1)Cn1nc(Cc3nc4c(s3)CCCC4)nc1-2 | 103.0 | 1.0 | 104.0 | 2.0 | nt | nt | nt
COc1cc2nc(Nc3ccc(C)c(Cl)c3)nc(N)c2cc1OC | 181.0* | 50.0* | 105.0 | 0.0 | 198.0 | 65.0 | 105.0
CCn1c(N2CCN(C(=O)C34CC5CC(CC(C5)C3)C4)CC2)nc2ccccc21 | 0.0*[inhibitor] | -15.0 | 0.0*[inhibitor] | 3.0 | 99.0 | -3.0 | 98.0
C=C(C)c1cccc(C(C)(C)NC(=O)NCc2ccc(OC)c(OC)c2)c1 | 102.0 | 5.0 | 104.0 | 0.0 | nt | nt | nt
CCN1CCN(/C=N/c2nc(C)cs2)CC1 | -2.0*[inhibitor] | -18.0 | 2.0*[inhibitor] | 0.0 | 106.0 | 4.0 | 99.0
O=C(O)/C(=C/c1ccco1)NC(=O)c1ccccc1 | 106.0 | -1.0 | 128.0* | 12.0 | 116.0 | 8.0 | 107.0
COC(=O)[C@@]1(Cc2ccc(F)cc2)[C@@H]2[C@@H](CC(=O)[C@H]2CC(=O)C(=O)N(C)C)CN1C(=O)c1ccccc1 | 96.0 | -5.0 | 85.0 | 6.0 | nt | nt | nt
COc1ccc(NC2=C3CC(C)CC=C3N(c3ccc(OC)cc3)C2=O)cc1 (stereo not drawn) | 101.0 | 3.0 | 105.0 | 1.0 | nt | nt | nt
Cc1nc(NC(=S)NC(=O)COc2ccc(Cl)cc2)ccc1Br | 104.0 | -1.0 | 139.0* | 4.0 | 101.0 | 4.0 | 102.0
COc1ccccc1N(CC(O)Cn1ccnc1C)S(=O)(=O)c1ccc(C)cc1 (stereo not drawn) | 105.0 | -8.0 | 100.0 | 0.0 | nt | nt | nt
NC(=O)c1ccsc1NC(=O)COC(=O)COc1ccccc1F | 95.0 | 10.0 | 96.0 | 0.0 | nt | nt | nt
C#CC(=O)N(c1ccc(OC)c(OC)c1)C(C(=O)NC1CCCC1)c1cccs1 (stereo not drawn) | 114.0 | 11.0 | 125.0* | 1.0 | 104.0 | -2.0 | 100.0
O=C(/C=C/c1ccncc1)c1cc(Cl)ccc1O | 84.0 | 5.0 | 85.0 | 0.0 | nt | nt | nt
CCOc1ccc2[nH]c3ncccc3c(=O)c2c1 | 100.0 | 4.0 | 103.0 | 1.0 | nt | nt | nt
Cc1ccc(C(C(=O)NC2CCCC2)N(Cc2cccs2)C(=O)CNC(=O)c2cccs2)o1 (stereo not drawn) | 103.0 | 4.0 | 92.0 | 0.0 | nt | nt | nt
COC(=O)c1c(C)oc(C)c1S(=O)(=O)N1CCCC1 | 130.0 | 27.0 | 131.0* | 0.0 | 103.0 | -1.0 | 100.0
CCOc1ccc(NC(=O)CC2C(=O)N(CC)C(=S)N2CCN2CCOCC2)cc1 (stereo not drawn) | 103.0 | 0.0 | 103.0 | 1.0 | nt | nt | nt
COc1cccc(C2/C(=C(/O)c3ccc4c(c3)CC(C)O4)C(=O)C(=O)N2CC2CCCO2)c1 (stereo not drawn) | 102.0 | -2.0 | 100.0 | 0.0 | nt | nt | nt
CC(=O)c1c(C)[nH]c(C(=O)Nc2nc(-c3ccccc3)c(C)s2)c1C | 102.0 | 2.0 | 102.0 | 3.0 | nt | nt | nt
CCOc1cc(-c2c(C)c(CC)nc(N)c2C#N)ccc1O | 99.0 | 1.0 | 99.0 | 0.0 | nt | nt | nt
O=C(Cc1cccc2ccccc12)N/N=C/c1ccncc1 | 97.0 | -7.0 | 100.0 | 4.0 | nt | nt | nt
CN1CCN(CCCN2c3ccccc3Sc3ccc(Cl)cc32)CC1 | 188.0*! | 23.0 | 107.0 | 0.0 | 157.0 | 24.0 | 109.0
SMILES | MEKK2 WT-MEK5 | MEKK2 mut-MEK5 | MEKK3 PB1 HTS | GRK2 inh | MEKK2wt confirm | MEKK2mut-MEK5 | MEKK3 confirm
COc1cccc(-c2nc(-c3ccccc3)nc(N3CCN(C)CC3)c2C#N)c1 | 136.0 | 12.0 | 100.0 | 1.0 | nt | nt | nt
Cc1ccc(S(=O)(=O)N(C)C)cc1NC(=S)NNC(=O)C1CC1 | 105.0 | 0.0 | 131.0* | 1.0 | 99.0 | -1.0 | 99.0
CCOC(=O)c1ccc2[nH]c3c(c2c1)CN(C)CC3 | 129.0 | 24.0* | 105.0 | 0.0 | 124.0 | 16.0 | 100.0
CCOC(=O)C1(Cc2cccc(F)c2)CCN(Cc2nc(CC)[nH]c2C)CC1 | nt | -13.0 | 71.0*[inhibitor] | 0.0 | 114.0 | 16.0 | 81.0
N#CCCNC(=O)Cn1c(COc2ccc(Cl)cc2)nc2ccccc21 | 108.0 | 1.0 | 143.0* | 0.0 | 96.0 | 0.0 | 97.0
FC(F)(F)c1cccc(NC(=S)NC(c2ccccc2)c2ccccc2)c1 | 169.0* | 10.0 | 152.0* | 1.0 | 176.0 | 42.0 | 106.0
COCCNc1nnc(SCC(=O)Nc2sc3c(c2C(=O)c2ccccc2)CCCC3)s1 | 106.0 | 0.0 | 131.0* | 2.0 | 99.0 | -4.0 | 102.0
CCc1ccc(NC(=O)C(NS(=O)(=O)c2ccc3c(c2)CCN3C(C)=O)C(C)C)cc1 (stereo not drawn) | 99.0 | 1.0 | 100.0 | 2.0 | nt | nt | nt
CNC(=O)COc1ccccc1C(=O)Nc1ccc2c(c1)oc1ccccc12 | 101.0 | 1.0 | 103.0 | 3.0 | nt | nt | nt
O=C(NCCCN1CCN(c2cccc(Cl)c2)CC1)c1cccc(N2CCCC2=O)c1 | 125.0 | 27.0* | 109.0 | 0.0 | 113.0 | 20.0 | 107.0
O=C(N/N=C/c1ccc(O)cc1)c1cc[n+](Cc2ccccc2)cc1 | 107.0 | 10.0 | 95.0 | 0.0 | nt | nt | nt
Cc1ccc(CN2CCSc3ccc(C(=O)NC4CCN(Cc5ccccc5)CC4)cc32)cc1 | 206.0* | 46.0 | 106.0 | 0.0 | 240.0* | 80.0* | 110.0
CCN1CCN(c2ccc(NC(=O)c3ccc(F)cc3)cc2Cl)CC1 | 105.0 | -1.0 | 99.0 | 1.0 | nt | nt | nt
O=C(Nc1ccc2c(c1)nc1n2CCN(Cc2ccccc2)C1)c1cccs1 | 3.0*[inhibitor] | 1.0 | 100.0 | 0.0 | 100.0 | -3.0 | 103.0
COC1CCCCC1Nc1cc(C)ccc1C (stereo not drawn) | 99.0 | 2.0 | 102.0 | 1.0 | nt | nt | nt
COc1ccc2nc(C)cc(N/N=C/c3ccc(F)cc3)c2c1 | 160.0* | 59.0* | 69.0*[inhibitor] | 0.0 | 211.0* | 61.0 | 89.0
CN(C)c1ccc(/C=C2/C=C(c3ccc4c(c3)CCCC4)OC2=O)cc1 | 68.0 | -8.0 | 73.0*[inhibitor] | 1.0 | 81.0 | -1.0 | 83.0
CCn1c(COc2ccc(C)cc2)nc2ccccc21 | 100.0 | 0.0 | 103.0 | 3.0 | nt | nt | nt
CC(C)(C)c1cc(C(=O)Nc2ccc(F)cc2)n(Cc2ccc(F)cc2)n1 | 97.0 | -3.0 | 91.0 | 0.0 | nt | nt | nt
Cc1ccc(C)c(CN2CCC(CNC(=O)Nc3ccc(Br)cc3F)CC2)c1 | 140.0* | 22.0 | 109.0 | 0.0 | 148.0 | 18.0 | 104.0
COc1ccc(-c2cc(-c3nnc(COC(=O)CC4CCCC4)o3)c3ccccc3n2)cc1OC | 93.0 | 0.0 | 135.0* | 5.0 | 95.0 | -9.0 | 99.0
